Assay results from the supplement of paper PMC8728848.
Shown is part of a subset that was picked to be rich in the strongest signals.

Experiments:
Test in all cases: glycan array binding signal (z-score within array); higher = stronger binding
Settings in all cases: glycan notation: IUPAC condensed, linker removed
[1] = target: Gal(b1-4)GlcNAc(a1-6)Gal(b1-4)GlcNAc
Procedure, shortened: (§1)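 Glycan array data were curated from 3228 arrays in the Consortium for Functional Glycomics database and kept only where the protein sequence was available. Glycan names were converted to IUPAC-condensed notation, and columns mapping to the same glycan were averaged. The binding signal is a within-array Z-score, averaged across arrays of the same protein sequence at different concentrations or buffers and across linkers. Negative Z-scores can be read as non-binding.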

[2] = target: Gal(b1-4)GlcNAc(b1-2)[Gal(b1-4)GlcNAc(b1-6)]Man(a1-6)[GlcNAc(b1-4)][Gal(b1-4)GlcNAc(b1-2)[Gal(b1-4)GlcNAc(b1-4)]Man(a1-3)]Man(b1-4)GlcNAc(b1-4)[Fuc(a1-6)]GlcNAc
Procedure, shortened: as §1

[3] = target: Gal(b1-4)GlcNAc(b1-3)Gal(b1-4)GlcNAc
Procedure, shortened: as §1

Gal4S6S(b1-4)GlcNAc = target: Gal4S6S(b1-4)GlcNAc
Procedure, shortened: as §1

Gal6S(b1-4)GlcNAc = target: Gal6S(b1-4)GlcNAc
Procedure, shortened: as §1

Gal6S(b1-4)GlcNAc6S = target: Gal6S(b1-4)GlcNAc6S
Procedure, shortened: as §1

[4] = target: GalNAc(b1-3)Gal(a1-4)Gal(b1-4)GlcNAc
Procedure, shortened: as §1

Glc(a1-4)Glc = target: Glc(a1-4)Glc
Procedure, shortened: as §1

[5] = target: GlcNAc(a1-4)Gal(b1-4)GlcNAc(b1-3)Gal(b1-4)GlcNAc
Procedure, shortened: as §1

[6] = target: GlcNAc(a1-4)Gal(b1-4)GlcNAc(b1-3)Gal(b1-4)[Fuc(a1-3)]GlcNAc(b1-3)Gal(b1-4)[Fuc(a1-3)]GlcNAc
Procedure, shortened: as §1

[7] = target: GlcNAc(b1-2)Man(a1-3)[GlcNAc(b1-4)][GlcNAc(b1-2)Man(a1-6)]Man(b1-4)GlcNAc(b1-4)[Fuc(a1-6)]GlcNAc
Procedure, shortened: as §1

[8] = target: GlcNAc(b1-2)[GlcNAc(b1-4)]Man(a1-3)[GlcNAc(b1-2)Man(a1-6)]Man(b1-4)GlcNAc(b1-4)GlcNAc
Procedure, shortened: as §1

[9] = target: GlcNAc(b1-2)[GlcNAc(b1-4)]Man(a1-3)[GlcNAc(b1-4)][GlcNAc(b1-2)Man(a1-6)]Man(b1-4)GlcNAc(b1-4)GlcNAc
Procedure, shortened: as §1

GlcNAc(b1-3)Gal = target: GlcNAc(b1-3)Gal
Procedure, shortened: as §1

[10] = target: GlcNAc(b1-3)Gal(b1-4)GlcNAc(b1-2)[GlcNAc(b1-3)Gal(b1-4)GlcNAc(b1-6)]Man(a1-6)[GlcNAc(b1-3)Gal(b1-4)GlcNAc(b1-2)Man(a1-3)]Man(b1-4)GlcNAc(b1-4)GlcNAc
Procedure, shortened: as §1

[11] = target: Neu5Ac(a2-3)Gal(b1-4)GlcNAc(b1-2)Man(a1-3)[Neu5Ac(a2-6)Gal(b1-4)GlcNAc(b1-2)Man(a1-6)]Man(b1-4)GlcNAc(b1-4)GlcNAc
Procedure, shortened: as §1

[12] = target: Neu5Ac(a2-3)Gal6S(b1-4)[Fuc(a1-3)]GlcNAc
Procedure, shortened: as §1

[13] = target: Neu5Ac(a2-6)Gal(b1-4)GlcNAc(b1-2)Man(a1-3)[GlcNAc(b1-2)Man(a1-6)]Man(b1-4)GlcNAc(b1-4)GlcNAc
Procedure, shortened: as §1

[14] = target: Neu5Ac(a2-6)Gal(b1-4)GlcNAc(b1-3)Gal(b1-4)GlcNAc
Procedure, shortened: as §1

[15] = target: Neu5Ac(a2-6)Gal(b1-4)GlcNAc(b1-3)Gal(b1-4)GlcNAc(b1-3)GalNAc
Procedure, shortened: as §1

[16] = target: Neu5Ac(a2-6)Gal(b1-4)GlcNAc(b1-6)[Gal(b1-3)]GalNAc
Procedure, shortened: as §1

[17] = target: Neu5Ac(a2-8)Neu5Ac(a2-3)Gal(b1-4)GlcNAc
Procedure, shortened: as §1

Neu5Ac(b2-6)GalNAc = target: Neu5Ac(b2-6)GalNAc
Procedure, shortened: as §1

B1: Epa13 (Candida glabrata) (protein)
chain: MGSSHHHHHHSSGLVPRGSHMASDSSENGYAHGCSPSIRAKLKPGLSMEIYSYALRPTDDHCWDSAYLDPMFPRTGYLTHKLLGKAEGIIGPLNFLAKNPACIPAVSTLPLAFHFPKPFTITNFTMLLYGYLSPKKTGKYTFKLLADDLLLMNFGADNAFDCCSHDATKDNIGEYVAYSVWPGVNKNVTVYLESGIYYPLRLFFNNRDAIAQLDFAYYFNDSPIRQTDFSGMFFSIPDSVKCPANI
glycan array binding signal (z-score) [1]: 0.075 | glycan array binding signal (z-score) [2]: -0.476 | glycan array binding signal (z-score) [3]: -0.291 | glycan array binding signal (z-score) (Gal4S6S(b1-4)GlcNAc): -0.32 | glycan array binding signal (z-score) (Gal6S(b1-4)GlcNAc): 0.111 | glycan array binding signal (z-score) (Gal6S(b1-4)GlcNAc6S): 2.69 | glycan array binding signal (z-score) [4]: -0.05 | glycan array binding signal (z-score) (Glc(a1-4)Glc): -0.521 | glycan array binding signal (z-score) [5]: 0.04 | glycan array binding signal (z-score) [6]: -0.218 | glycan array binding signal (z-score) [7]: 0.145 | glycan array binding signal (z-score) [8]: -0.393 | glycan array binding signal (z-score) [9]: -0.299 | glycan array binding signal (z-score) (GlcNAc(b1-3)Gal): -0.445 | glycan array binding signal (z-score) [10]: 0.485 | glycan array binding signal (z-score) [11]: -0.354 | glycan array binding signal (z-score) [12]: -0.54 | glycan array binding signal (z-score) [13]: -0.413 | glycan array binding signal (z-score) [14]: -0.07 | glycan array binding signal (z-score) [15]: -0.142 | glycan array binding signal (z-score) [16]: -0.381 | glycan array binding signal (z-score) [17]: -0.449 | glycan array binding signal (z-score) (Neu5Ac(b2-6)GalNAc): -0.624
